These results are taken from paper PMC7862700, “An all-to-all approach to the identification of sequence-specific readers for epigenetic DNA modifications on cytosine”.

Holding throughout (assay): DAPPL (digital affinity profiling via proximity ligation, sequencing); 10 mM Tris-HCl pH 7.5, 50 mM NaCl, 1 mM DTT, 4% glycerol, room temperature, 30 min; GST-TFs on glutathione beads, 16-mer random dsDNA library, 0.1% formaldehyde crosslink after washing; high values mean tight binding
The target in one test is T1, FEV (Homo sapiens, UniProt Q99581 1-238).
T1 sequence: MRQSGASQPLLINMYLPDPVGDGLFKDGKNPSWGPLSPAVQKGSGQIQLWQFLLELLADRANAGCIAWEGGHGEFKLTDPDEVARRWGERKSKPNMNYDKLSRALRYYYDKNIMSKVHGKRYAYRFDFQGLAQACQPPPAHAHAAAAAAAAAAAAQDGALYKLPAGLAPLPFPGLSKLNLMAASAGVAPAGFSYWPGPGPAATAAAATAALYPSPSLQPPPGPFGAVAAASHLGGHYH
Conditions: protein: recombinant; tags: N-terminal GST; dsDNA, one strand shown. The essentials:
(§1)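 Binding signal is each hexamer's read frequency for a factor divided by its frequency in the tag-only sample. The factors were GST-fused human transcription factors from yeast, captured on glutathione beads, DNA-barcoded and pooled with that sample. Pools were incubated with 200 nmole of a random double-stranded 16-mer DNA library in Tris/NaCl/DTT/glycerol buffer at room temperature for 30 min, then washed, crosslinked with 0.1% formaldehyde, proximity-ligated with BsaI/T4 ligase (1 h, 37 °C), PCR-amplified and sequenced on an Illumina NextSeq500.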

The next test addresses ETV5 (Homo sapiens, UniProt P41161 1-510). Conditions: protein: recombinant; tags: N-terminal GST; dsDNA, one strand shown. The essentials: as §1
The target of a further test is HSF1 (Homo sapiens, UniProt Q00613 1-529). Conditions: protein: recombinant; tags: N-terminal GST; chain copies: 3; dsDNA, one strand shown. The method in brief:
as §1

The next test addresses T2, SPIC (Homo sapiens, UniProt Q8N5J4 1-248).
T2 sequence: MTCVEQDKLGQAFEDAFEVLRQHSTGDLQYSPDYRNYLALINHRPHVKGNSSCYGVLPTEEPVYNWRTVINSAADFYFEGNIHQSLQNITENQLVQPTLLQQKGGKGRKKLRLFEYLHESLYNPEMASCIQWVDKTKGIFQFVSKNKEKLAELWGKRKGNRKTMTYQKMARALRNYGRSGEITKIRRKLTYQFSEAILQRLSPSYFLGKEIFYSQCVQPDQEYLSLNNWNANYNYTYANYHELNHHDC
The conditions noted are these: protein: recombinant; tags: N-terminal GST; dsDNA, one strand shown. The essentials:
as §1

The target of another test is ELF4 (Homo sapiens, UniProt Q99607 1-663). The conditions noted are these: protein: recombinant; tags: N-terminal GST; dsDNA, one strand shown. The essentials: as §1
In a further test the target is T3, ELK4 (Homo sapiens, UniProt P28324-2 1-405).
T3 sequence: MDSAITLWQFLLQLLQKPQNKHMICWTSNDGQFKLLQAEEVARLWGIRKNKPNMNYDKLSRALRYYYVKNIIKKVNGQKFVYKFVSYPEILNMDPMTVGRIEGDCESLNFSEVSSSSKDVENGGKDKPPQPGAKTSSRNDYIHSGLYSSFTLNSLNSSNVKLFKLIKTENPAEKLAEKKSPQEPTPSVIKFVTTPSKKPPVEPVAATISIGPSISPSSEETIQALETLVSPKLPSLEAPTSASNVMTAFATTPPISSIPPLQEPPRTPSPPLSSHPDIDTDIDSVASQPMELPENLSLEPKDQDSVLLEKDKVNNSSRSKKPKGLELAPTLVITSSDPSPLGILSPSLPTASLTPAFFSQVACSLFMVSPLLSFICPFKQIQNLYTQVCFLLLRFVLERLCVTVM
Conditions: protein: recombinant; tags: N-terminal GST; dsDNA, one strand shown. The essentials:
as §1

Another test addresses T4, ETV2 (Homo sapiens, UniProt O00321 1-342).
T4 sequence: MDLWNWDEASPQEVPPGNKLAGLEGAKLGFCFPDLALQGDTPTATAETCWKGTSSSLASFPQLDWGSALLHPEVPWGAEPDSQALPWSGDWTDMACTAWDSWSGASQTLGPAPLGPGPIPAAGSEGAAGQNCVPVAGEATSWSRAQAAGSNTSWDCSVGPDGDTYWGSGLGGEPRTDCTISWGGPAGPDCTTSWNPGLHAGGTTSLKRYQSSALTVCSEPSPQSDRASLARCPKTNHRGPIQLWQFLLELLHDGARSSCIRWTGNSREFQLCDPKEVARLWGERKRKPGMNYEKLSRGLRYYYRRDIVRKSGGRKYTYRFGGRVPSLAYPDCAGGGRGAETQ
Conditions: protein: recombinant; tags: N-terminal GST; dsDNA, one strand shown. The essentials:
as §1

In another test the target is T5, ELF3 (Homo sapiens, UniProt P78545 1-371).
T5 sequence: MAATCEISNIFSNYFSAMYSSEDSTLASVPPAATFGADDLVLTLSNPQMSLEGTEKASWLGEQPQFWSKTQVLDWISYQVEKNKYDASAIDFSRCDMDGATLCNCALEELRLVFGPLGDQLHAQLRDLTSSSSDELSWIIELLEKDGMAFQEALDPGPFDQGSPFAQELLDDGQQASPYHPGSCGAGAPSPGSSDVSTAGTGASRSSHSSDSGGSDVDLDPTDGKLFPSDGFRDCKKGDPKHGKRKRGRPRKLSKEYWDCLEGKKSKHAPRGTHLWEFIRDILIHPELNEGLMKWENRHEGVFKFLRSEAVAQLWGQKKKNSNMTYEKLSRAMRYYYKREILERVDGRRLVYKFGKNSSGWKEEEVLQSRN
The conditions noted are these: protein: recombinant; tags: N-terminal GST; dsDNA, one strand shown. The essentials: as §1

For a further test, the target named is CRX (Homo sapiens, UniProt O43186 1-299). The conditions noted are these: protein: recombinant; tags: N-terminal GST; dsDNA, one strand shown. The essentials: as §1
The next test concerns the target ETV1 (Homo sapiens, UniProt P50549 1-477). Conditions: protein: recombinant; tags: N-terminal GST; dsDNA, one strand shown. The method in brief: as §1
For another test, the target named is T6, ERF (Homo sapiens, UniProt P50548 1-548).
T6 sequence: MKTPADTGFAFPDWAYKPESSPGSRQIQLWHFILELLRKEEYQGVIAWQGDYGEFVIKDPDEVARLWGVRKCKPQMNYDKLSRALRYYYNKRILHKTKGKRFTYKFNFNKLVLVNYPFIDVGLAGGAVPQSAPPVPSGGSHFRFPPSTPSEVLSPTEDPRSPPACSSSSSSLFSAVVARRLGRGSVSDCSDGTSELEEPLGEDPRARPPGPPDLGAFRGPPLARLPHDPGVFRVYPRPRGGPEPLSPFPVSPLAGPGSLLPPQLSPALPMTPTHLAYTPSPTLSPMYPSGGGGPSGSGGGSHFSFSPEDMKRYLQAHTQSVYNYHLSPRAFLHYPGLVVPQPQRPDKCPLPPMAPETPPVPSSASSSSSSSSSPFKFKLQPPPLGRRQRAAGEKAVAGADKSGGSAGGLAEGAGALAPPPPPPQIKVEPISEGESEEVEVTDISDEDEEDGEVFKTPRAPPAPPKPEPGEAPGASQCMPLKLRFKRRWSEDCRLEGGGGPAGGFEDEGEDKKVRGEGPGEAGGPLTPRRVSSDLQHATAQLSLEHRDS
The conditions noted are these: protein: recombinant; tags: N-terminal GST; dsDNA, one strand shown. The method in brief:
as §1

In another test the target is T7, ETV3L (Homo sapiens, UniProt Q6ZN32 1-361).
T7 sequence: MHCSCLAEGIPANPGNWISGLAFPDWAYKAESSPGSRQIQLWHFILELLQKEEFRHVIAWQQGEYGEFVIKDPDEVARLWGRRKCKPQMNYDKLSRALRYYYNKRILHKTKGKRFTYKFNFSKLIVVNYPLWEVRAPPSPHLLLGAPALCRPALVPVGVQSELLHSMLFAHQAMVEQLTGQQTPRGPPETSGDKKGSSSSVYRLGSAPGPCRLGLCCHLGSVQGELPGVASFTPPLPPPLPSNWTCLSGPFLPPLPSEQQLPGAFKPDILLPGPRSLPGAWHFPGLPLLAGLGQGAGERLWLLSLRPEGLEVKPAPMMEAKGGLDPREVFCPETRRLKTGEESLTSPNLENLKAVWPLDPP
Conditions: protein: recombinant; tags: N-terminal GST; dsDNA, one strand shown. The essentials: as §1

The target in another test is T8, ETS2 (Homo sapiens, UniProt P15036 1-469).
T8 sequence: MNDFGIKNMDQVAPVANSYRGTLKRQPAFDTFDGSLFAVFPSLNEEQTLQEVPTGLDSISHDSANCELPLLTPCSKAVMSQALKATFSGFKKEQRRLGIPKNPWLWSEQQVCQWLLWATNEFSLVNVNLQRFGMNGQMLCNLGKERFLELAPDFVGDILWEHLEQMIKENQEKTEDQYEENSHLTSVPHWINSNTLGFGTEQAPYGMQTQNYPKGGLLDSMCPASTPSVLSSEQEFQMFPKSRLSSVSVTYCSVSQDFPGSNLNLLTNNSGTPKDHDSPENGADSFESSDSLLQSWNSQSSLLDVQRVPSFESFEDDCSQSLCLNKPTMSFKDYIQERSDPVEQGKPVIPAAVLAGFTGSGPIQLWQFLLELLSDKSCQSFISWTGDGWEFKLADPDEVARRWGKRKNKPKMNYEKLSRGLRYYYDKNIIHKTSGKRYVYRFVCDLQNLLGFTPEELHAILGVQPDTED
The conditions noted are these: protein: recombinant; tags: N-terminal GST; dsDNA, one strand shown. The essentials:
as §1

In another test the target is T9, SPDEF (Homo sapiens, UniProt O95238 1-335).
T9 sequence: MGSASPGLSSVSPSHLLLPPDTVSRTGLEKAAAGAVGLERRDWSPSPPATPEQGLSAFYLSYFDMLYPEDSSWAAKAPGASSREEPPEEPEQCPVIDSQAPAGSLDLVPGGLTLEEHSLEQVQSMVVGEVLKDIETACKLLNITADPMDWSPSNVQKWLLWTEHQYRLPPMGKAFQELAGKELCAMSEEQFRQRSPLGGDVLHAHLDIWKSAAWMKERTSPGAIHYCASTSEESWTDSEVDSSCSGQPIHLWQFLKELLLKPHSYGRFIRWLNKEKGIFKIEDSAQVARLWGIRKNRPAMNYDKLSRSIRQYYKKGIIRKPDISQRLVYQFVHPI
Conditions: protein: recombinant; tags: N-terminal GST; dsDNA, one strand shown. The essentials:
as §1

In a further test the target is T10, ETV7 (Homo sapiens, UniProt Q9Y603 1-341).
T10 sequence: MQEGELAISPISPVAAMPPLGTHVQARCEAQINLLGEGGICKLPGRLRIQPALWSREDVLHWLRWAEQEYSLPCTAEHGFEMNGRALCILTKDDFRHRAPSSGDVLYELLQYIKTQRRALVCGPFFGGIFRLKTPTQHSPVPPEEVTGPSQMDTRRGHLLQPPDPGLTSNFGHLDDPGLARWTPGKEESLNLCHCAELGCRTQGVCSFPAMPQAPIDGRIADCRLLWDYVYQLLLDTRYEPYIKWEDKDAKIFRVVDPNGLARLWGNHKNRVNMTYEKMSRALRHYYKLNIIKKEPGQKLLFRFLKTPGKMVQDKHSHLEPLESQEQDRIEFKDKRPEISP
Conditions: protein: recombinant; tags: N-terminal GST; dsDNA, one strand shown. The essentials:
as §1

The target in a further test is T11, ELF5 (Homo sapiens, UniProt Q9UKW6-2 1-255).
T11 sequence: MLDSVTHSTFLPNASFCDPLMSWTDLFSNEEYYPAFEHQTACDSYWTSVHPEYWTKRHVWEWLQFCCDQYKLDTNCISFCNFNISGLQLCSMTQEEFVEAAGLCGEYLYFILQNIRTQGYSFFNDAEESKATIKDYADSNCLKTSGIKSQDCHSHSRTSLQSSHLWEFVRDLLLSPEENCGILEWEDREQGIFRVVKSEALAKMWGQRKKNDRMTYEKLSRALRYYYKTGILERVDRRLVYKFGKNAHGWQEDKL
Conditions: protein: recombinant; tags: N-terminal GST; dsDNA, one strand shown. The essentials: as §1

The target in the next test is T12, ETV3 (Homo sapiens, UniProt P41162-2 1-143).
T12 sequence: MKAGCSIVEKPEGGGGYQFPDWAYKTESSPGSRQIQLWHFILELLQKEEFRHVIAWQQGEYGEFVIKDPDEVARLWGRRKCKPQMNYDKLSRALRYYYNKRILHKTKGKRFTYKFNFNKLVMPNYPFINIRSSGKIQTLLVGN
The conditions noted are these: protein: recombinant; tags: N-terminal GST; dsDNA, one strand shown. The essentials: as §1

In a further test the target is ETV6 (Homo sapiens, UniProt P41212 1-452). The conditions noted are these: protein: recombinant; tags: N-terminal GST; dsDNA, one strand shown. The method in brief: as §1
Chain of ETV6 (P41212 whole entry): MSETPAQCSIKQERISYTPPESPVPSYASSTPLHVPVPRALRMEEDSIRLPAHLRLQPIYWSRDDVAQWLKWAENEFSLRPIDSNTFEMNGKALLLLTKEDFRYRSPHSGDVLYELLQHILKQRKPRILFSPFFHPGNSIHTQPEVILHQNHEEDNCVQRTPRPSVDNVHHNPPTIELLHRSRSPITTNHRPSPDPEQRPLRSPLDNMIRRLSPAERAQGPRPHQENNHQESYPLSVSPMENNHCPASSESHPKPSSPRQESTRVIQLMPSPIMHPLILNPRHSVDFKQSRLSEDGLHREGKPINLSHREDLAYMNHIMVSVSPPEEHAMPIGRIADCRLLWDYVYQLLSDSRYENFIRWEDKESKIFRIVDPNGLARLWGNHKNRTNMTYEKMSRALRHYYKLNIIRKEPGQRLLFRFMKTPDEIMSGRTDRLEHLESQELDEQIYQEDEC

Chain of ELF4 (Q99607 whole entry): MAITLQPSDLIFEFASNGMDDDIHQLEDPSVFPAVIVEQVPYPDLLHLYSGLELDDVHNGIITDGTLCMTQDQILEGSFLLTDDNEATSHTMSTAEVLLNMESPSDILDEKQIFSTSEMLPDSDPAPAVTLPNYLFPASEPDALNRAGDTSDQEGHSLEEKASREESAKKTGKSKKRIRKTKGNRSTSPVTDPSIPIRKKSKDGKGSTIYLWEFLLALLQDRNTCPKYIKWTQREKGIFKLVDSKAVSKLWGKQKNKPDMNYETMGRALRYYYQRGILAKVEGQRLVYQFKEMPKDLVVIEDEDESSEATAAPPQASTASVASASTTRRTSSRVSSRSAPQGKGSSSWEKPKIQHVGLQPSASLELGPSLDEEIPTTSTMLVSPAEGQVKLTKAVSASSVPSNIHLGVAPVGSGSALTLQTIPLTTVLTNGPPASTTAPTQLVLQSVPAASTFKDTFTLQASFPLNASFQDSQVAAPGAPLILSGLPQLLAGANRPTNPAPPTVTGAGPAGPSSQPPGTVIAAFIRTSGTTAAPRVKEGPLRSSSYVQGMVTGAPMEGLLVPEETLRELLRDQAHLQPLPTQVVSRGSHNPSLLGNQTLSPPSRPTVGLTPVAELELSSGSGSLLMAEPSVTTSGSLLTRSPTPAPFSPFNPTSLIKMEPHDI
Chain of HSF1 (Q00613 whole entry): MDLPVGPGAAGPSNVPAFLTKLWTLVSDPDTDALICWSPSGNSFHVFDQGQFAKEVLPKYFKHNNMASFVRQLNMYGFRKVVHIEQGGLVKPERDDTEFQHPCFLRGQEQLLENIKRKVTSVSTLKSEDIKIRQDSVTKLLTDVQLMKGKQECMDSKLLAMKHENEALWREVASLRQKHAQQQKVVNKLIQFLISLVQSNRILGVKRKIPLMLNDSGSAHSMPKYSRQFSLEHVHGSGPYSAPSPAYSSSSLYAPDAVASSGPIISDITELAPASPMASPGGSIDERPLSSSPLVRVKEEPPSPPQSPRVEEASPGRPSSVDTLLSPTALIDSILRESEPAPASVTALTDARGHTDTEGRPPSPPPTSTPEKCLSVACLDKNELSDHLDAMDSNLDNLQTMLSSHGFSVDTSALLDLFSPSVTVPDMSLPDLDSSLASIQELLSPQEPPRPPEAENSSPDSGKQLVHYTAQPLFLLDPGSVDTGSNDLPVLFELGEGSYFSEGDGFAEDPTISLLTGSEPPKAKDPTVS
Chain of ETV1 (P50549 whole entry): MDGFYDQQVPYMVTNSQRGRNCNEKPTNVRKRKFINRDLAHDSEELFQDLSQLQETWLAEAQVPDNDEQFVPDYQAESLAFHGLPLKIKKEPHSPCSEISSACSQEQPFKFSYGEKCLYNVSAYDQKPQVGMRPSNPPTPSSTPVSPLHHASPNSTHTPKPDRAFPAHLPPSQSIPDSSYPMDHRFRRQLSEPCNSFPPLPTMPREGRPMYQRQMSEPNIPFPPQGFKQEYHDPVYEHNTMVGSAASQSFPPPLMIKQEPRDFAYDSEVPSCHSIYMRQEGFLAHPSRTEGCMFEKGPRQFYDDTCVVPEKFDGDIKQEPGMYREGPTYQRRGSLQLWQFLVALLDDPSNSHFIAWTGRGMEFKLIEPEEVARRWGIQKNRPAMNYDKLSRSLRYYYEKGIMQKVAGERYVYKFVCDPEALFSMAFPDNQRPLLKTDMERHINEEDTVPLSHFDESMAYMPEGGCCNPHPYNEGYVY
Chain of ETV5 (P41161 whole entry): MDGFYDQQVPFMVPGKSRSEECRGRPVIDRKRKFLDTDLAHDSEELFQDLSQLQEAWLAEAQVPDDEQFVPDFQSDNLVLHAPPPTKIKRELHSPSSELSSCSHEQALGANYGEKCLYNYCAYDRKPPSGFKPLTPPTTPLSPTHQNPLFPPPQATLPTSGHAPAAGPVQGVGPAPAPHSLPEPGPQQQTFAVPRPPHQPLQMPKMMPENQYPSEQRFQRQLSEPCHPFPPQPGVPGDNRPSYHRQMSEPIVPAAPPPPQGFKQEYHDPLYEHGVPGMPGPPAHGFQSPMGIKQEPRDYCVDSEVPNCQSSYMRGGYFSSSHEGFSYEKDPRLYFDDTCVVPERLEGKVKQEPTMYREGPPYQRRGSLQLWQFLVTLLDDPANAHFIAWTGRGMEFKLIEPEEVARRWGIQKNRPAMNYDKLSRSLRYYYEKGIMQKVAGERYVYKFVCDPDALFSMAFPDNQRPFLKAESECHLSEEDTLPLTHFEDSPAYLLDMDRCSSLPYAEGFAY
Chain of CRX (O43186 whole entry): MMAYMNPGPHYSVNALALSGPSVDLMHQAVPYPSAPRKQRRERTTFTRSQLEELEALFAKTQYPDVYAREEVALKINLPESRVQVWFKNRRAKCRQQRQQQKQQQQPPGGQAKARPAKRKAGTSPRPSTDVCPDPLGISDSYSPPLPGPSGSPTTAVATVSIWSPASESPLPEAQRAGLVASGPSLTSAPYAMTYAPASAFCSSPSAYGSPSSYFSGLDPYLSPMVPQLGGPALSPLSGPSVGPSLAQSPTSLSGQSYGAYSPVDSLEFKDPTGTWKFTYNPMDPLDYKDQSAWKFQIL

Regarding CTGCAA, the binding signal with FEV is 1.29 fold enrichment (6-mer frequency, TF over GST control); in the test with ETV5, 1.3 fold enrichment (6-mer frequency, TF over GST control); with HSF1, 1.14 fold enrichment (6-mer frequency, TF over GST control); in the test with SPIC it was 1.2 fold enrichment (6-mer frequency, TF over GST control); with ELF4 it was 1.23 fold enrichment (6-mer frequency, TF over GST control); with ELK4, 1.32 fold enrichment (6-mer frequency, TF over GST control). Also, the binding signal with ETV2 is 1.07 fold enrichment (6-mer frequency, TF over GST control); in the test with ELF3, 1.4 fold enrichment (6-mer frequency, TF over GST control); with CRX it was 1.05 fold enrichment (6-mer frequency, TF over GST control); with ETV1, 1.24 fold enrichment (6-mer frequency, TF over GST control); with ERF it was 1.28 fold enrichment (6-mer frequency, TF over GST control); in the test with ETV3L, 1.35 fold enrichment (6-mer frequency, TF over GST control). Besides, the binding signal is 1.31 fold enrichment (6-mer frequency, TF over GST control) with ETS2; 1.11 fold enrichment (6-mer frequency, TF over GST control) with SPDEF; 1.16 fold enrichment (6-mer frequency, TF over GST control) in the test with ETV7; 1.17 fold enrichment (6-mer frequency, TF over GST control) in the test with ELF5; 1.26 fold enrichment (6-mer frequency, TF over GST control) in the test with ETV3; 1.33 fold enrichment (6-mer frequency, TF over GST control) with ETV6.
